Screens deposited in PubChem BioAssay by Broad Institute.
LGR2 antag – inhibitors of bursicon-induced Drosophila LGR2 receptor cAMP signaling; HEK293 LGR2, CRE-luciferase, bursicon-stimulated, 4 h; inhibition, % at 9.99 µM; 0.35% of 380,000 active; AID 720647;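 active = drop in luminescence signal, shown as inhibition above about 50% in the replicate tests, limit read from the data, passing the limit was not always enough; inconclusive = probably only some replicates passing the limit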;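 note: agonist challenge used bursicon conditioned medium at about half maximal strength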
EWS-Fli inh – EWS/Fli transcriptional activity inhibition; AID 651661; A673 NR0B1-luciferase reporter, viability-normalised; 0.67% of 350,000 active; inhibition, % at 12.6 µM;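 active = mean inhibition of at least 50% after viability correction, with every replicate also passing that limit; inconclusive = mean reaches 50% but only one of two replicates passes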;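 note: firefly luciferase signal divided by Alamar Blue viability fluorescence both relative to DMSO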
SIRT5 inh – sirtuin-5 (human) deacylase inhibition. Purified SirT5, succinyl-peptide AMC, trypsin-coupled fluorescence. Q9NXA8. inhibition, % at 15 µM. 1.1% of 330,000 active; in the data active = inhibition above about 15%; inconclusive = no clear call, values can overlap the other calls
Target sequence (Q9NXA8 whole entry, looked up): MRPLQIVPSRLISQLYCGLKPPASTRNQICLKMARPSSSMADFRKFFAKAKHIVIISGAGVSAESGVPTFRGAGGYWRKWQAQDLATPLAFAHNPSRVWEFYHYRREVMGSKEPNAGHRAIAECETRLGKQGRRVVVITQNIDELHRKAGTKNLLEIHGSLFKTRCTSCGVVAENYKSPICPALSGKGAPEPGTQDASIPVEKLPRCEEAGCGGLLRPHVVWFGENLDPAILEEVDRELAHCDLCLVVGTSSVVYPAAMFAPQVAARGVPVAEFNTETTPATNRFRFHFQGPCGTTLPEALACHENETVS
PGC1a acetyl inh – modulators of PGC1a acetylation; AID 651687; 0.17% of 350,000 active; U2OS PGC1a acetylation, AlphaScreen anti-acetyl-lysine; with virally co-expressed GCN5 acetyltransferase; inhibition, % at 15.6 µM;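 active = every replicate shows inhibition of at least 40%; inconclusive = mean inhibition at least 40% but some replicate below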;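 note: 0% = neutral control wells and 100% = positive control wells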
Ecoli rRNA inh – inhibitors of bacterial rRNA selective over humanized ribosomes. E. coli WT GFP vs humanized-ribosome RFP mutants, fluorescence, 24 h; active compounds read low; DMSO median 0, no signal -100. GFP signal change (wild-type ribosome), % (test concentration not listed). 1.6% of 350,000 active;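 active = significant combined selectivity score with lowered wild-type GFP, culture density cut under 30%, mutant RFP and density less affected; inactive = any of these conditions unmet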
PAX8 reporter – lowers PAX8-driven luciferase in RMG-I cells | RMG-I TPO-luciferase reporter, SteadyGlo, 24 h | inhibition, % at 12.6 µM | 1.2% of 360,000 active;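 active = mean replicate inhibition at least 60% with every replicate also reaching 60%; inconclusive = only one of the two criteria is met; inactive = mean below 60% and not all replicates reaching 60%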;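 note: luciferase light reporting Pax8 driven TPO promoter activity; plate controls were median of neutral control wells for no effect and mitoxantrone controls for full effect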
HepG2 cytotox – HepG2 cell cytotoxicity; shares compounds with Ecoli rRNA inh; HepG2 viability, ATP luminescence, 72 h; activity change, negative = cytotoxicity, unspecified at 26 µM; 30 tested, under 10 active;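 active = compounds whose fitted half-maximal signal-loss concentration is at most twice their highest valid dose; inconclusive = flat curve with 30 to 70% signal loss, or poor fit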
AID977621 – wild-type E. coli growth inhibition versus H69 humanized strain – H69 mutant RFP, wild-type GFP, cherry-pick, dose response; shares compounds with Ecoli rRNA inh; fluorescence, 24 h; activity change, negative = inhibition at 50 µM; 1,900 tested, under 10 active; AID 977621;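 active = Wild-type ribosome reporter drop at least double the humanized mutant ribosome reporter drop, growth loss under a set limit; inconclusive = no clear call, values can overlap the other calls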;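 note: wild-type GFP and H69 mutant RFP strains grown together 50/50 in each well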
AID977628 – E. coli growth inhibition, wild-type GFP versus h24 humanized RFP strain, dose response, h24 mutant RFP vs wild-type GFP, cherry-pick; 1,900 tested, under 10 active; shares compounds with Ecoli rRNA inh; AID 977628; activity change, negative = inhibition at 50 µM; E. coli WT GFP strain growth, fluorescence, 24 h;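 active = compound lowering the normal-ribosome reporter at least twice as much as the humanized-ribosome reporter, growth loss under a set limit; inconclusive = no clear call, values can overlap the other calls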;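 note: wild-type GFP and h24 humanized RFP strains co-cultured 1 to 1 per well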
An asterisk follows results filed as active; ? = inconclusive; · = no result shown; [ ] = remark or other dose. Compounds with a hit are over-represented: about 3.4% of the library has one in this group of screens.

SMILES	LGR2 antag	EWS-Fli inh	SIRT5 inh	PGC1a acetyl inh	Ecoli rRNA inh	PAX8 reporter	AID977621	AID977628	others
CC(=O)Nc1cccc(C(=O)/C=C/c2ccc(N(C)C)cc2)c1	-39	-55	-4	·	-6	-97	·	·
CC(=O)Nc1cccc(NC(=O)CCN2C(=O)c3ccccc3S2(=O)=O)c1	16	6	-1	·	-14*	5	?	-13
Cc1cc(C)c(OCC(=O)OCC(=O)N2CCc3ccccc3C2)c(C)c1	-13	3	2	·	-16*	-6	·	-9.6
O=C(CN1CCOCC1)N[C@@H]1CC[C@@H](CCNC(=O)C2CCC2)O[C@@H]1CO	1	-1	3	25	0	-37	·	·
NCCCCCNC(=O)[C@@H]1C[C@@H]2C(=O)NCC(=O)N2[C@@H]1c1cccc(OCCO)c1	·	-7	1	3	·	-15	·	·
Cc1c(Cc2ccccc2)sc(NC(=O)Cc2ccccc2)c1C(N)=O	-1	·	-4	7	-18*	·	-4.5	-11
CN(C)Cc1cn(CC[C@@H]2CC[C@@H](NS(=O)(=O)c3ccccc3)[C@H](CO)O2)nn1	-2	-2	-2	-15	-2	·	·	·
O=C(Cc1ccccn1)N[C@@H]1CC[C@H](CCNC(=O)c2cc(Cl)cc(Cl)c2)O[C@H]1CO	3	0	-4	8	-1	4	·	·
CO[C@@H]1CN(C)C(=O)c2ccc(NC(C)=O)cc2OC[C@H](C)N(Cc2nccs2)C[C@H]1C	-20	-7	-3	-12	-1	·	·	·
Nc1[nH]c(C(=O)c2ccccc2)c(-c2ccc(Br)cc2)c1C(=O)c1ccccc1	0	12	1	·	·	-24	·	·
CC(=O)N1CC2(C1)[C@H](c1ccc(-c3ccc(F)cc3)cc1)[C@H](CO)N2C(C)=O	-4	3	3	3	-3	1	·	·
Cc1ccc(C)c(N2CCN(C(=O)CCS(=O)(=O)c3ccc4c(c3)oc(=O)n4C)CC2)c1	6	·	-3	-9	-19*	8	-8.6	-4.9
COc1ccc(-c2cc(C(=O)Nc3ccc(C(N)=O)cc3)c3ccccc3n2)cc1OC	-22	-16	-3	·	-26*	4	-8.5	-5.4
Cc1ccc(NC(=O)c2ccc([N+](=O)[O-])o2)c(C)c1	-21	11	·	-21	-33*	54	·	-16
CCN(CC)CCn1c2ccccc2c2nc3ccc([N+](=O)[O-])cc3cc21	-53	-96	15	-7	-25*	-83	·	·	HepG2 cytotox=3
C[C@H]1CN([C@@H](C)CO)C(=O)Cc2cc(NC(=O)Cn3cnnn3)ccc2O[C@H]1CN(C)Cc1ccc(C(=O)Nc2ccccc2N)cc1	-8	-2	6	-10	0	11	·	·
C=CC[C@@H](CC(=O)N(CCO)Cc1ccccc1)C(=O)N[C@H](COC(=O)[C@@H](CC=C)Cc1ccc(F)cc1)Cc1c[nH]c2ccccc12	3	3	·	-13	3	37	·	·
Cc1ccc(-c2nc(CN3CCCCC3c3cccc(F)c3)c(C)o2)o1 (centres undefined)	2	3	-2	-3	-18*	8	-5.9	-15
COc1ccc(NC(=O)Nc2ccc3c(c2)C(=O)N([C@H](C)CO)C[C@@H](C)[C@@H](CN(C)Cc2ccc(C(F)(F)F)cc2)OCCCC[C@@H](C)O3)cc1	15	4	6	-12	-1	44	·	·
CO[C@@H]1CN(C)C(=O)c2cc(NC(=O)c3cc(C)on3)ccc2OC[C@@H](C)N(S(=O)(=O)c2cccc(F)c2)C[C@H]1C	·	-6	·	1	·	30	·	·
O=C1c2ccccc2C(=O)N1CCc1c[nH]c2ccccc12	-67	-67	-4	-1	-21*	-78	-6.8	·
COc1ccc(S(=O)(=O)N(C)C)cc1NC(=O)c1ccc2c(c1)NC(=O)C(C)S2 (centres undefined)	-4	10	-4	-1	-21*	21	-0.9	·
COc1ccc(-c2nnc(COc3ccc(Br)cc3C)o2)cc1	-5	8	-5	-6	-19*	8	?	?
Cc1cccc(-c2ccc([C@H]3[C@@H](CO)N4CCCCN(S(=O)(=O)c5ccccc5C)C[C@H]34)cc2)c1	2	26	3	1	-41	-19	0.84	·
CCCCCCC(=O)N1CCCC(c2nc(-c3cccc(OC)c3)no2)C1 (centres undefined)	-8	-31	2	-4	-31*	-11	-5.8	?
